Reference: PubChem BioAssay (NCATS)
Inconclusive results are not listed. Values without a mark were called inactive. Active and inactive are the calls of the source. The call rests on the fitted dose curve; in most records, active means well fitted curve in the direction sought with a large enough effect; inconclusive means small, poorly fitted or top-dose-only effect, or another doubt; inactive means no such curve, though single readings can be large or run the other way.

Test: qHTS Assay for Identifying Gametocytocidal Compounds (AID 743244);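 on max response: actives lower the fluorescent signal which means gametocytes are killed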
Settings: P. falciparum 3D7 stage III-V gametocytes, alamarBlue, 72 h; max response: stronger effect = lower value
Method in brief: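 3D7 gametocytes, stages III–V, 20,000/well; cpd 72 h, 37 °C/5% CO2; + alamarBlue 24 h; fluor. Ex 525/Em 598.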
On the % scale 0 is the no-effect control and ±100 the full control effect; potency means the concentration at half of the fitted maximal effect.

SMILES	max response	Potency
COc1cc(C(=O)OC(COCCC(C)C)CN2CCOCC2)cc(OC)c1OC (centres undefined)	4.25%	
Cc1cccc(C)c1NC(=O)c1cc(S(N)(=O)=O)c(Cl)cc1O	11.8%	
C[C@H]1C[C@H]2[C@@H]3CCC4=CC(=O)C=C[C@]4(C)[C@H]3C(=O)C[C@]2(C)[C@@]1(O)C(=O)CO	-0.729%	
CCC1=C[C@@H]2CN(C1)Cc1c([nH]c3ccccc13)[C@@](C(=O)OC)(c1cc3c(cc1OC)N(C)[C@H]1[C@@](O)(C(=O)OC)[C@H](OC(C)=O)[C@]4(CC)C=CCN5CC[C@]31[C@@H]54)C2		11.2 µM (active)
CC(=O)Nc1ccn(C2COC(COC(=O)c3ccccc3)O2)c(=O)n1 (centres undefined)	-5.34%	
CC(=O)N[C@@H](CCC(N)=O)C(=O)O	4.31%	
O=C(O)C(=O)Nc1cccc(-c2nn[nH]n2)c1	-10.1%	
Cc1ccc(/C=N/n2c(-c3ccccc3)csc2=S)cc1	-23%	
CN1CCCN=C1/C=C/c1cccs1	3.61%	
CN(C)C(=O)CNC(=O)Cc1ccccc1	15%	
C1N2CN3CN1CN(C2)C3	2.07%	
CN=C(N)NC(=O)Nc1c(C)cccc1C	9.51%	
CN(CC1(C)CCCO1)S(=O)(=O)c1ccc(Cl)c(S(N)(=O)=O)c1 (centres undefined)	-10.7%	
CCCCCC(=O)O[C@]1(C(C)=O)CC[C@H]2[C@@H]3CCC4=CC(=O)CC[C@]4(C)[C@H]3CC[C@@]21C	7.11%	
COc1cc(C(=O)NC2CCCNC2)cc(OC)c1OC (centres undefined)	-0.328%	
CC(=O)OCC(=O)Nc1cc(C#N)cc(NC(=O)COC(C)=O)c1Cl	-6.24%	
CC[C@@H]([C@H](C)O)n1ncn(-c2ccc(N3CCN(c4ccc(OC[C@@H]5CO[C@@](Cn6cncn6)(c6ccc(F)cc6F)C5)cc4)CC3)cc2)c1=O	13.4%	
O=C(CS(=O)Cc1ccco1)NC/C=C\COc1cc(CN2CCCCC2)ccn1 (centres undefined)	9.57%	
O=C(OCC1(COC(=O)c2cccnc2)CCCC(COC(=O)c2cccnc2)(COC(=O)c2cccnc2)C1O)c1cccnc1	-9.22%	
CC1(C)O[C@@H]2C[C@H]3[C@@H]4C[C@H](F)C5=CC(=O)C=C[C@]5(C)[C@@]4(F)[C@@H](O)C[C@]3(C)[C@]2(C(=O)CO)O1	-5.96%	

SMILES	max response	Potency
CCOC(=O)NNc1ccc(N(CC)CC(C)O)nn1 (centres undefined)	0.172%	
Nc1c(NC/C=C\COc2cc(CN3CCCCC3)ccn2)c(=O)c1=O	-0.695%	
CCCCCCCCCCCCCC[N+](C)(C)C		14.1 µM (active)
CCCc1c2oc(C(=O)O)cc(=O)c2cc2c(=O)cc(C(=O)O)n(CC)c12	-6.99%	
CSc1ccc(/C=C2/C(C)=C(CC(=O)O)c3cc(F)ccc32)cc1	-4.94%	
Cc1ccccc1N1CCN(CCc2nnc3n2CCCC3)CC1	-15.7%	
CCCCCCCCCCCCCCCCCCNC(=O)OC1CCN(C(=O)OC[C@H](COC(=O)N(Cc2cccc[n+]2CC)C(=O)c2ccccc2OC)OC)CC1		15.8 µM (active)
O=C(CCC1CCN(Cc2ccccc2)CC1)c1ccc2c(c1)NCCCC2	-4.54%	
CC(=O)N(CC(O)CO)c1c(I)c(C(=O)NCCO)c(I)c(C(=O)NCC(O)CO)c1I (centres undefined)	13.7%	
CC(=O)Nc1ccc(S(=O)(=O)Nc2cc(C)on2)cc1	3.06%	
CN(C(=O)C(Cl)Cl)c1ccc(OC(=O)c2ccco2)cc1	8.61%	
CCOC(=O)[C@H](CCc1ccccc1)N[C@@H](C)C(=O)N(CC(=O)O)C1Cc2ccccc2C1	-4.1%	
CO/N=C(/C(=O)N[C@@H]1C(=O)N2C(C(=O)O)=C(Cn3nnc(C)n3)CS[C@H]12)c1csc(N)n1	-11.7%	
O=C(O)CCCC[C@@H]1SC[C@@H]2NC(=O)N[C@@H]21	-7.74%	
O=C(NN1CCCC1)NS(=O)(=O)c1ccc(Cl)cc1	0.581%	
CC1c2ccccc2CN1NC(=O)c1ccc(Cl)c(S(N)(=O)=O)c1 (centres undefined)	33.5%	
CC1CC(=O)NN=C1c1ccc(NCC(C)(C)NCC(O)COc2cc(Cl)ccc2C#N)cc1 (centres undefined)	11.8%	
CCOC(=O)O[C@]1(C(=O)OCCl)CC[C@H]2[C@@H]3CCC4=CC(=O)C=C[C@]4(C)[C@H]3[C@@H](O)C[C@@]21C	-2.36%	
CCC(C(=O)NC(=O)NC(C)=O)c1ccccc1 (centres undefined)	-11.8%	
